In PubChem BioAssay one finds outcome and inhibition data, which are given here for 16 molecules.

Assay [1] relates to TRPC4 beta (transient receptor potential cation channel C4), mouse. As to the kind of experiment: activators of mouse TRPC4 channel, confirmation, cell-based, Fluo4 calcium, HEK293 TRPC4beta/mu-opioid, duplicates, 10 µM (AID 2426;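 active = fluorescence ratio normalized to control raised more than 50% in primary screen plus both repeat runs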). As to conditions: Fluo4 calcium fluorescence, at 10 µM; hits give high values.
For assay [2], the system named is transient receptor potential cation channel C4 beta (TRPC4), mouse. The assay can be described thus: activators of mouse TRPC4 channel, confirmation, cell-based, second round, Fluo4, HEK293 TRPC4beta/mu-opioid, 1 µM (AID 2461;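 active = primary screen active and over 50% activation in each of two duplicate runs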). As to conditions: Fluo4 calcium fluorescence, at 1 µM; hits give high values.
Assay [3] relates to TRPC4 (transient receptor potential cation channel C4 beta), mouse. The assay can be described thus: positive allosteric modulators of mouse TRPC4, confirmation, cell-based, second round, Fluo-4, HEK293 TRPC4beta/mu-opioid, 1 µM (AID 2554;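 active = primary screen hit whose fluorescence ratio, in both repeats, exceeds the weak agonist control mean by 3 SD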). As to conditions: DAMGO EC20, Fluo-4 calcium flux, at 1 µM; hits give high values. For orientation: Calcium flux is commonly read through the fluorescence of an indicator in the cells.

Assay [4] relates to TRPC4 beta (transient receptor potential cation channel C4), mouse. The assay can be described thus: positive allosteric modulators of mouse TRPC4, confirmation, cell-based, Fluo-4, HEK293 TRPC4beta/mu-opioid (AID 2555;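 active = primary screen hit whose calcium fluorescence ratio, in both repeats, exceeds the weak agonist control mean by 3 SD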). As to conditions: DAMGO EC20, Fluo-4 calcium flux, at 10 µM; hits give high values.
Assay [5] addresses Short transient receptor potential channel 4 (Mus musculus) (UniProt Q9QUQ5). The assay can be described thus: inhibitors of mouse TRPC4 channel, confirmation, cell-based, Fluo4, HEK293 TRPC4beta/mu-opioid (AID 2636;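 active = calcium signal cut by more than 3 SD below the full-agonist control yet still positive, in both repeats and the earlier primary screen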). The conditions noted are these: DAMGO, Fluo4 calcium flux, at 10 µM; hits give high values.
The target is the same in assay [6]. The assay can be described thus: inhibitors of mouse TRPC4 channel, confirmation, cell-based, second round, Fluo4, HEK293 TRPC4beta/mu-opioid, 1 µM (AID 2637;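 active = calcium signal ratio cut to more than 3 SD under the fully stimulated control mean yet still positive, in both repeats and the primary screen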;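 for inhibition: percent of integrated ratio relative to wells lacking test compound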). The conditions noted are these: Fluo4 calcium flux, DAMGO, at 1 µM; hits give high values.
Assay [7] shares this target. As to the kind of experiment: mouse TRPC4 channel activators, dose response, cell-based, HEK293 TRPC4/mu-opioid, Fluo-4 calcium (AID 434937;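 active = primary screen activator hit with a dose response curve and TRPC4 channel activation at any tested dose; inactive = no activation, no dose response, or not a primary hit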).
The target is the same in assay [8]. The assay can be described thus: TRPC4 positive allosteric modulators, dose response, cell-based, HEK293 TRPC4/mu-opioid, Fluo-4 calcium, EC20 DAMGO (AID 434941).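 Note: calcium entry triggered by an EC20 dose of DAMGO at the co-expressed mu-opioid receptor.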
Assay [9] addresses Short transient receptor potential channel 6 (Mus musculus) (UniProt Q61143). The assay can be described thus: inhibition of mouse TRPC6 channel, confirmation, selectivity assay for TRPC4 inhibitor project, cell-based, HEK293, membrane potential dye, duplicate (AID 434948;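 active = active in primary screen and both duplicates, each dropping signal beyond three positive-control SD with fluorescence still positive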). The conditions noted are these: HEK293 TRPC6, membrane potential dye fluorescence, at 10 µM, stimulated with maximal-effect acetylcholine; hits give high values.

Assay [10] shares this target. As to the kind of experiment: activation of mouse TRPC6 channel, confirmation, selectivity assay for TRPC4 activator project, cell-based, HEK293, membrane potential dye, duplicate (AID 434950;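 active = membrane potential signal rise above negative control mean plus 3 SD in both duplicates, also active in the earlier TRPC4 screen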). The conditions noted are these: HEK293 TRPC6, membrane potential fluorescence, at 10 µM; hits give high values.
For assay [11] the target is unchanged. As to the kind of experiment: TRPC6 potentiation by TRPC4 potentiator hits, confirmation, selectivity assay for TRPC4 potentiator project, HEK293 cells, membrane potential dye, duplicate (AID 434952;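 active = compound raising the membrane signal above positive-control mean plus 3 SD in both repeats, and a primary screen hit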). As to conditions: HEK293 TRPC6, membrane potential dye fluorescence, at 10 µM, maximal acetylcholine added after compound; hits give high values.
Assay [12] concerns the target Short transient receptor potential channel 4 (Mus musculus) (UniProt Q9QUQ5). The assay can be described thus: calcium flux activators in TRPC4/5HT1a cells, counter-screen for TRPC4 activator project, cell-based, second counter screen, HEK293 TRPC4/5HT1a, Fluo-4 (AID 434977;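 active = calcium signal rise above buffer-control mean plus 5 SD in both duplicates, and also a hit in the primary screen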). The conditions noted are these: Fluo-4 calcium flux, at 10 µM; hits give high values.
The nature of assay [13]: calcium flux inhibitors in TRPC4/5HT1a cells, confirmation, counter-screen for TRPC4 inhibitor project, cell-based, second counter screen, HEK293 TRPC4/5HT1a, Fluo-4 (AID 434978;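 active = primary screen active whose calcium signal fell more than 3 SD beyond the full-serotonin control mean in both duplicate plates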;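 for outcome: serotonin given first at submaximal then at maximal dose after compound preincubation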). The conditions noted are these: Fluo-4 calcium flux, at 10 µM, serotonin added to trigger calcium flux; hits give high values.
Assay [14] deals with TRPC4 (mouse), co-expressed with 5HT1a in HEK293. The assay can be described thus: calcium flux potentiators in TRPC4/5HT1a cells, confirmation, counter-screen for TRPC4 potentiator project, cell-based, second counter screen, HEK293 TRPC4/5HT1a, Fluo-4 (AID 434979;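 active = signal rise over 3 SD above mean of control wells given weak agonist, in both repeats and first screen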). The conditions noted are these: Fluo-4 calcium flux, at 10 µM, serotonin added at its EC20 dose; hits give high values.

A short description of assay [15]: calcium flux activation in mu-opioid HEK293 cells, confirmation, counter-screen for TRPC4 activator project, cell-based, HEK293 mu-opioid receptor line (AID 449723;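 active = hit in primary screen, with calcium signal over 5 SD above buffer well mean in both duplicates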;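 note: counter screen cells carry the mu-opioid receptor alone and lack TRPC4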). As to conditions: Fluo-4 calcium fluorescence, at 10 µM; hits give high values.
Assay [16] is described as follows: calcium flux enhancement in mu-opioid HEK293 cells, confirmation, counter-screen for TRPC4 allosteric potentiator project, cell-based, HEK293 mu-opioid receptor line (AID 449724;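 active = calcium signal rise more than 3 SD above the low-dose agonist control mean, in both duplicate plates and the primary screen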;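 note: HEK293 cells carrying mu-opioid receptor only with no TRPC4 channel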). As to conditions: Fluo-4 calcium flux, at 10 µM, compound added before EC20 DAMGO stimulus; hits give high values.

For some of these results: Entries with a potency or affinity are not part of this list. The source made the active and inactive calls.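 Rule for the calls, unless noted: active = earlier screen potentiator hit that boosts the TRPC4 ion channel at some dose, with a dose response; inactive = no potentiation, no dose response, or not a prior hit.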

Short transient receptor potential channel 6 (Mus musculus), sequence (Q61143 whole entry, looked up): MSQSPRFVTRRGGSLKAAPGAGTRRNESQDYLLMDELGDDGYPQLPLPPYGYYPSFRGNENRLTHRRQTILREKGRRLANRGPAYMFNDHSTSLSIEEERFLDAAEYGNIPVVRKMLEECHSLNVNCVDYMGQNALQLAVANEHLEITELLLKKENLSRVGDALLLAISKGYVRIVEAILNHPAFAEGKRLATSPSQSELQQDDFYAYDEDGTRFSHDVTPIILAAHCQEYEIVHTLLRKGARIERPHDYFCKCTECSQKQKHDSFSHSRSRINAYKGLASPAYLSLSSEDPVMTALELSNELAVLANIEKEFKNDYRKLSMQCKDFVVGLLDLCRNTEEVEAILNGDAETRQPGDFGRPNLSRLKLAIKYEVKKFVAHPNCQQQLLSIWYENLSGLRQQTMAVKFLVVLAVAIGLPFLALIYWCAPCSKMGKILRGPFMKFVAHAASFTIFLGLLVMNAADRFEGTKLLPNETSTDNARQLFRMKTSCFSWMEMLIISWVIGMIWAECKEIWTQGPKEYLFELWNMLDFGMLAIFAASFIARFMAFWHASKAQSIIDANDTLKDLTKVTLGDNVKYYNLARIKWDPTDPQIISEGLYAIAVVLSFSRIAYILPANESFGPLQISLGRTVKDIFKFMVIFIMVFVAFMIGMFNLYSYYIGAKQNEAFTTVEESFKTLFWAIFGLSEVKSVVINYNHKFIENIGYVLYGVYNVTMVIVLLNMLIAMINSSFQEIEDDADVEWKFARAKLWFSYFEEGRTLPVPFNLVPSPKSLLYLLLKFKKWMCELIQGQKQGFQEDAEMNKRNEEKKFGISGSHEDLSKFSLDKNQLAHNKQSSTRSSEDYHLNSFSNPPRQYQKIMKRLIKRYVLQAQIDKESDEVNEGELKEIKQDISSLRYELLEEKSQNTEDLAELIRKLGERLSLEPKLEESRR
Short transient receptor potential channel 4 (Mus musculus), sequence (Q9QUQ5 whole entry, looked up): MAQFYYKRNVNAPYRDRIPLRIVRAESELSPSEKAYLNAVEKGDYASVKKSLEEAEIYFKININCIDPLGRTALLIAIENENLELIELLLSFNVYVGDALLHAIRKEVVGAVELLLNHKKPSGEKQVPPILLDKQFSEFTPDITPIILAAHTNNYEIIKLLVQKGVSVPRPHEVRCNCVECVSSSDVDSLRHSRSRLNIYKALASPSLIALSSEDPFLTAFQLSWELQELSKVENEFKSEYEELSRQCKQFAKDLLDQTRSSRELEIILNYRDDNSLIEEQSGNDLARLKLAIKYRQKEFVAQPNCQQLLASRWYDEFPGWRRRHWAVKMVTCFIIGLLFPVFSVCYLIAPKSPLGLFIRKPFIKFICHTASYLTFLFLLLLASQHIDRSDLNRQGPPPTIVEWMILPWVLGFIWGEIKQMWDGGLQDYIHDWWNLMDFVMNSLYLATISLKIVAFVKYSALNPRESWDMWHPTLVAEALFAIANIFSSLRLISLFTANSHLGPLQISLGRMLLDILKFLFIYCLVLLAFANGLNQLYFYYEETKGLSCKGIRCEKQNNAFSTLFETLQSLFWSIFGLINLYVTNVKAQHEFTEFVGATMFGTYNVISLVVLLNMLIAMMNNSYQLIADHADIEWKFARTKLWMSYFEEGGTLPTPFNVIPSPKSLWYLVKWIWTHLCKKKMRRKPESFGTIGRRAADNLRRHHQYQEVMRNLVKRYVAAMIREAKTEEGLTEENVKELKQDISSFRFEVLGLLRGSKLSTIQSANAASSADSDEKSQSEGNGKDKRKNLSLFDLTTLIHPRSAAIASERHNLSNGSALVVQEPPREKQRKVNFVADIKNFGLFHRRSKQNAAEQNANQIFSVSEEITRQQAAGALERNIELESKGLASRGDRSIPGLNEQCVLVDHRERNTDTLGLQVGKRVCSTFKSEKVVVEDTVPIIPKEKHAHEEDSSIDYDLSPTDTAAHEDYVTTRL

For the molecule `C=CCSc1nnc2n(-c3ccccc3OC)c(=O)c3c4c(sc3n12)CCC4`, the outcome in assay [1], in assay [2], in assay [3], in assay [4], in [6] and in assay [7] was inactive. Besides, the outcome in assay [8], in assay [9], in [10], in [11], in assay [12] and in assay [14] was inactive. Further, the outcome in [15] and in assay [16] was inactive. Besides, the inhibition in assay [5] was 58% (active); in assay [13], 29.1% (active).
Consider `COc1ccc(-c2csc(NC(=O)Cc3cccc4ccccc34)c2C(=O)O)cc1`, for which the outcome in assay [1], in assay [2], in [3], in assay [4], in [6] and in assay [7] was inactive. The outcome in assay [8], in [9], in assay [10], in assay [11], in assay [12] and in [14] was inactive. The outcome in [15] and in assay [16] was inactive. The results for the inhibition in assay [5] and in [13] were 90% (active) and 40.2% (active), respectively.
As to `CNCc1c(OCc2ccccc2)ccc2ccccc12`, the outcome in [1], in assay [2], in [3], in [4], in assay [6] and in [7] was inactive. Further, the outcome in assay [8], in [10], in [11], in assay [12], in assay [14] and in [15] was inactive. In assay [16], the outcome was inactive. Besides, the inhibition in assay [5] is 92% (active); in [9], 46% (active); in assay [13], 34.9% (active).
As to `CCOC(=O)CSc1nc2c(sc(=S)n2Cc2ccco2)c(=O)n1-c1ccccc1`, the result in assay [1], in [2], in assay [3], in assay [4], in assay [7] and in assay [8] was inactive. Besides, the outcome in [9], in assay [10], in [11], in [12], in assay [13] and in [14] was inactive. The result in [15] and in [16] was inactive. Also, the inhibition is 68% (active) in [5] and 42% (active) in [6].
With `O=C(Cn1c(NCCCO)nc2ccccc21)c1ccc(Br)cc1`, the outcome in assay [1], in [2], in assay [3], in [4], in assay [7] and in [8] was inactive. The molecule was called inactive in assay [9], in assay [10], in assay [11], in assay [12], in assay [14] and in assay [15]. Besides, the result in assay [16] was inactive. Moreover, the figures for the inhibition in assay [5], in assay [6] and in assay [13] were 88% (active), 52% (active) and 28.7% (active), respectively.
On to `CSCCNCc1cn(-c2ccc(F)cc2F)nc1-c1ccccc1C`, for which the outcome in assay [1], in assay [2], in assay [3], in assay [4], in [6] and in [7] was inactive. The outcome in [8], in [9], in [10], in assay [11], in assay [12] and in [13] was inactive. Further, the result in [14], in [15] and in assay [16] was inactive. The inhibition in [5] was 91% (active).
Regarding `COc1cc(/C=C2\SC(=O)N(c3ccccc3Cl)C2=O)cc([N+](=O)[O-])c1O`, the outcome in assay [1], in [2], in assay [3], in assay [4], in assay [6] and in assay [7] was inactive. Besides, the result in assay [8], in assay [9], in assay [10], in [11], in assay [12] and in assay [14] was inactive. The outcome in assay [15] and in assay [16] was inactive. The values for the inhibition in assay [5] and in assay [13] were 84% (active) and 26% (active), respectively.
Regarding `Cc1ccn2c(-c3csc(NCc4ccco4)n3)c(C)nc2c1`, the outcome in assay [1], in assay [2], in [3], in [4], in [6] and in [7] was inactive. Further, the result in assay [8], in [9], in assay [10], in assay [11], in assay [12] and in assay [14] was inactive. For the same molecule, the result in assay [15] and in assay [16] was inactive. Moreover, the inhibition was 96% (active) in [5] and 22.8% (active) in assay [13].
On to `O=C(COC(=O)c1cccc([N+](=O)[O-])c1)c1ccc2c(c1)OCO2`, for which the outcome in [1], in assay [2], in [3], in assay [4], in assay [7] and in assay [8] was inactive. Further, the molecule was called inactive in assay [9], in assay [10], in assay [11], in assay [12], in assay [14] and in assay [15]. In addition, the outcome in assay [16] was inactive. Further, the inhibition in [5] is 89% (active); in assay [6] it was 59% (active); in assay [13], 25.3% (active).
`N=c1c2c(n(Cc3ccccc3)c3c1CCC3)CCC2`: the outcome in assay [1], in assay [2], in [3], in [4], in assay [6] and in assay [7] was inactive. In addition, the result in assay [8], in assay [10], in assay [11], in [12], in assay [14] and in [15] was inactive. For the same molecule, the outcome in [16] was inactive. The figures for the inhibition in [5], in [9] and in assay [13] were 65% (active), 53.5% (active) and 37.3% (active), respectively.
Regarding `CCCCCN1C2=NCCN2c2ccccc21`, the result in [1], in assay [2], in [3], in assay [4], in assay [7] and in assay [8] was inactive. The call in [9], in [10], in assay [11], in [12], in [14] and in assay [15] was inactive. Besides, the result in [16] was inactive. For the same molecule, the inhibition in [5] was 94% (active); in assay [6] it was 70% (active); in [13] it was 25.1% (active).
In the case of `O=S(=O)(c1ccccc1)N1CCN(C/C=C/c2ccccc2)CC1`, the outcome in [1], in assay [2], in assay [3], in assay [4], in assay [6] and in assay [7] was inactive. Besides, the outcome in [8], in assay [9], in assay [10], in assay [11], in [12] and in assay [13] was inactive. For the same molecule, the outcome in assay [14], in assay [15] and in assay [16] was inactive. In addition, the inhibition in [5] was 93% (active).
In the case of `COc1ccc(Nc2cc(C)nc3ccc(OC)cc23)cc1`, the outcome in assay [1], in [2], in assay [3], in assay [4], in [6] and in assay [7] was inactive. Also, the result in [8], in assay [10], in [11], in assay [12], in assay [13] and in assay [14] was inactive. For the same molecule, the result in assay [15] and in assay [16] was inactive. In addition, the results for the inhibition in [5] and in assay [9] were 91% (active) and 29.5% (active), respectively.
As to `Oc1ccc(-c2csc(-c3ccccc3)n2)cc1O`, the result in assay [1], in [2], in assay [3], in assay [4], in [6] and in assay [7] was inactive. Also, the result in assay [8], in assay [9], in [10], in assay [11], in assay [12] and in assay [13] was inactive. Besides, the result in assay [14], in assay [15] and in assay [16] was inactive. Also, the inhibition in [5] is 80% (active).
Regarding `CCCCC(CC)C(=O)Nc1ncc([N+](=O)[O-])s1` (stereo unspecified), the outcome in assay [1], in assay [2], in [3], in assay [4], in [6] and in assay [7] was inactive. Further, the result in assay [8], in assay [10], in assay [11], in [12], in assay [14] and in assay [15] was inactive. In [16], the outcome was inactive. For the same molecule, the inhibition in [5] is 81% (active); in assay [9], 33.5% (active); in assay [13] it was 27.7% (active).
Consider `CCCn1c(NCc2ccc(C)o2)nc2ccccc21`, for which the result in [1], in assay [2], in [3], in assay [4], in assay [6] and in assay [7] was inactive. The outcome in [8], in [9], in assay [10], in [11], in assay [12] and in assay [14] was inactive. Also, the result in assay [15] and in assay [16] was inactive. The results for the inhibition in [5] and in assay [13] were 70% (active) and 30% (active), respectively.

As usually defined, the inhibition is the percentage by which the read-out fell short of the control.
